This is part of a sample that, as a whole, favours compounds with a hit. Of some 79,000 tested, about 15% had one in any assay. Unmarked numbers belong to inactive results. Activity calls are given as the source filed them. Cut-off read from the data, not from the text of the source: active = growth inhibition above about 70%; inactive = the rest.
What was measured:
[1] = NCI Yeast Anticancer Drug Screen. Data for the rad50 strain (AID 155);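 note: 0% = growth of vehicle-only cultures of the same strain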; details: S. cerevisiae rad50 strain growth inhibition; at 50.0 µM; active compounds read high
Summary of the method: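 A DNA repair-deficient yeast mutant serves as the test organism; compound-induced growth inhibition is calculated against vehicle-treated cells.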

[2] = NCI Yeast Anticancer Drug Screen. Data for the mec2-1 strain (AID 157); details: S. cerevisiae mec2-1 strain, at 50.0 µM, active compounds read high
Summary of the method: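 Cells of the genetically defined mec2-1 yeast strain are incubated with test compound. Inhibition of growth is calculated against vehicle-treated controls.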

[3] = NCI Yeast Anticancer Drug Screen. Data for the sgs1 mgt1 strain (AID 161);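 note: 0% = growth of cultures given vehicle only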; details: S. cerevisiae sgs1 mgt1 strain, at 50.0 µM, active compounds read high
Summary of the method: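 Test agents were incubated with a DNA-repair-mutant yeast strain. Growth was then read and compared against vehicle-treated controls.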

[4] = NCI Yeast Anticancer Drug Screen. Data for the cln2 rad14 strain (AID 165);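 note: 0% = growth equal to vehicle treated cultures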; details: S. cerevisiae cln2 rad14 strain, at 50.0 µM, active compounds read high
Summary of the method: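 The screen exposed genetically defined yeast (cln2 rad14) to test compounds and scored growth inhibition relative to vehicle-treated controls.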

[5] = NCI Yeast Anticancer Drug Screen. Data for the bub3 strain (AID 167); details: S. cerevisiae bub3 mutant strain, at 50.0 µM, active compounds read high
Summary of the method: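 Inhibition values come from growth of compound-treated mutant yeast normalised to vehicle-treated controls.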

[6] = NCI Yeast Anticancer Drug Screen. Data for the mlh1 rad18 strain (AID 175); details: S. cerevisiae mlh1 rad18 strain growth inhibition; at 50.0 µM; active compounds read high
Summary of the method: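 Compound-treated yeast growth, normalised to vehicle controls. Strain bears defined DNA repair mutations.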

SMILES	growth inhibition [1]	growth inhibition [2]	growth inhibition [3]	growth inhibition [4]	growth inhibition [5]	growth inhibition [6]
Cc1ccc(S(=O)(=O)N/N=C2/CCCOC2)cc1	16.1%	4.15%	59.6%	32.5%	24.2%	38%
Nc1ccc2c(c1)Cc1c-2cc(Cl)c(N)c1Cl	8.85%	-0.65%	-18.8%	6.5%	13.8%	6.2%
COc1cc(C)ccc1C(=O)C[n+]1ccc2ccccc2c1	-41.3%	-1.35%	-25.9%	-56.1%	-1.55%	-2.5%
CCOC(=O)C1C=CC(C)N(C(=O)OCC)N1C(=O)OCC (stereo not drawn)	0.35%	2.45%	7.5%	-2.3%	49.9%	-13.7%
CC(C)(C)C(Br)CC(N)=O (stereo not drawn)	22.1%	1.55%	2%	4.3%	-6.95%	-6.85%
Cn1c(=O)c2c(nc(N/N=C/c3ccccc3C(=O)O)n2C)n(C)c1=O	-14.2%	-3.15%	-7.9%	12.3%	-66.5%	-15.3%
CN(C)[C@@H]1C(=O)C(C(=O)NCNc2cccc(C(=O)O)c2C(=O)O)=C(O)[C@@]2(O)C(=O)C3=C(O)c4c(O)cccc4[C@@](C)(O)[C@H]3C[C@@H]12	2.95%	6.45%	21.8%	-17.2%	-1.1%	31.4%
CCN(CC)CCOC(=O)c1cc(C(C)O)nc2ccccc12 (stereo not drawn)	0.6%	12.3%	-10.5%	0.55%	21.6%	-7.1%
C/C(=C\c1ccccc1)C(O)C(=O)c1nc2ccc(Cl)cc2[nH]c1=O (stereo not drawn)	10.3%	-15.4%	6.15%	26%	-14.2%	6.55%
CCOC(=O)OC1C(OC)OC2COC(c3ccccc3)OC2C1OC(=O)OCC (stereo not drawn)	-1.4%	-13.3%	-20%	-15.7%	-2.25%	11.4%
O=S1(=O)Cc2ccccc2O1	4.25%	5.2%	28.6%	-3.2%	-19%	33%
C[N+](C)(C)c1cc2c(nn1)Nc1ccccc1S2	17.4%	3.8%	-2.75%	14.7%	-17.8%	8.35%
BrCc1ccc(C[P+](c2ccccc2)(c2ccccc2)c2ccccc2)cc1	26.3%	15.3%	16.2%	7%	29.2%	28.4%
O=C(Cc1ccc([N+](=O)[O-])c([N+](=O)[O-])c1CC(=O)C(=O)Nc1cc(Cl)ccc1Cl)C(=O)Nc1cc(Cl)ccc1Cl	-16%	-23.8%	-14.8%	12.3%	25.1%	-4.3%
CCOP(=O)(OCC)c1cc(NC(=O)c2cc(NC(=O)c3cc(NC(=O)Nc4cc(C(=O)Nc5cc(C(=O)Nc6cc(P(=O)(OCC)OCC)c7cccc(P(=O)(OCC)OCC)c7c6)n(C)c5)n(C)c4)cn3C)cn2C)cc2c(P(=O)(OCC)OCC)cccc12	-5.45%	-1.55%	-16.1%	19.9%	2.5%	10.7%
C=CCCC(=O)OC(C)(C)C	16.8%	-15.4%	21.4%	7.2%	6.1%	1.95%
CCOC(=O)CSc1[nH]c(NC(=S)Nc2ccccc2)c(C(N)=O)c1C(N)=O	-14.2%	-8.2%	23.7%	-1.2%	7.5%	-4.45%
CCCCNc1ccc2c(C)c(Cc3ccccc3)c(=O)oc2c1	9.3%	-7.5%	20.3%	2.35%	4.65%	-11%
CCOC(=O)/C(C#N)=C/c1ccnc2ccccc12	-39.7%	-46.5%	-30.8%	-45.4%	-29.1%	-23.1%

SMILES	growth inhibition [1]	growth inhibition [2]	growth inhibition [3]	growth inhibition [4]	growth inhibition [5]	growth inhibition [6]
O=C(c1ccccc1)c1nc2ccc(Cl)cc2cc1C(Br)Br	17.9%	-2.75%	25.1%	15.1%	28.8%	17.9%
Cc1cc(=O)oc2cc(OCc3ccccc3)cc(O)c12	22.8%	4.2%	21.8%	-3.3%	6.45%	12.8%
COc1ccccc1NC(=S)N/N=C(/c1ccccc1)c1ccccn1	-50.9%	22.6%	17.4%	15.1%	20.2%	10.6%
Cc1c[n+]([O-])n(-c2ccccc2)n1	4.65%	-4.9%	0.7%	-38.7%	11.6%	-4.8%
CCC1SC(N)=NC1c1ccccc1 (stereo not drawn)	22.2%	2.85%	31.9%	9.95%	14.1%	24.6%
CSc1nc2nc[nH]c(=O)c2[nH]1	-3.55%	-11.6%	-5.75%	-14.1%	-5.35%	-2.5%
CC(=O)Nc1cc2c(cc1[N+](=O)[O-])-c1ccc([N+](=O)[O-])cc1C2=O	3.9%	4.4%	5.8%	3.2%	13%	-9.8%
COC(=O)C1(CC(=O)C2CC2)NC(=S)NC(=O)C1C#N (stereo not drawn)	13.2%	-10.2%	-12.3%	-8.6%	-21.4%	5.2%
Cc1ccc(S(=O)(=O)N2CCCSCCN(S(=O)(=O)c3ccc(C)cc3)CCCSCC2)cc1	-0.25%	-32.5%	-30.2%	-9.4%	-28.6%	-24.4%
C=C1C2CCC3(CCC4C5(C)CCCC4(C=NC5)C3C2)C1O (stereo not drawn)	8.5%	-10.7%	3.6%	6.75%	-7.3%	1.6%
Cc1c(C)c2ccc(OCC(O)COC(C)C)c(C)c2oc1=O (stereo not drawn)	-10.7%	-5.5%	-2.15%	-5.95%	-1.95%	-29.6%
O=C1c2cccnc2-c2nccc3c2c1nc1ccccc13	90.3% (active)	92.8% (active)	91% (active)	91.4% (active)	91.5% (active)	90.7% (active)
Cc1ccc(Cl)cc1NC(=O)C(Br)C(Br)C(=O)O (stereo not drawn)	93.2% (active)	99.4% (active)	99.5% (active)	90.2% (active)	99% (active)	98.8% (active)
CCN(CC)CCCS/C(N)=N\S(=O)(=O)c1ccc(N)cc1	-6.35%	-41%	-20.2%	-7.8%	-0.5%	-16.6%
CCOC(=O)C[C@](C)(O)C1CCCN1 (stereo partly drawn)	26.5%	11.8%	5.95%	5.3%	-3%	8.75%
Nc1cccc(-c2nc3ncnc(N)c3[nH]2)c1	8.6%	-2.15%	-5.5%	-46.9%	-18.5%	-11.2%
O=C(O)c1ccccc1C(=O)Nc1ccc2ccccc2c1	15.9%	-4.6%	5%	2.6%	7.55%	18.9%
CN(C)B(B(N(C)C)N(C)C)N(C)C	13.7%	17.4%	35.6%	22.4%	13.8%	34.8%
CC(C)(C)CC(C)(O)C(=O)O (stereo not drawn)	6.9%	-18.9%	-15.8%	-1.45%	-13.5%	-3.55%

Reference: PubChem BioAssay (NCI)
